From PubChem BioAssay
A selection: hits, their analogues and other compounds. The true share with any hit is near 0.95%.
RN4220 kill = kills Staphylococcus aureus RN4220 | hit rate 0.33% among 330,000 | inhibition, % (no concentration beside the values) | S. aureus RN4220 growth, OD600, 16 h; in the data active = inhibition above about 85%;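 note: plate controls were untreated cells for no effect and reference antibiotic for full effect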
BJeLR lethal = kills HRASV12-expressing BJeLR cells; BJeLR (HRASV12) viability, CellTiter-Glo ATP luminescence, 48 h; inhibition, % (concentration not given with the values); hit rate 0.17% among 300,000; AID 1554; in the data active = inhibition above about 50%
PrPC TRFRET = inhibitors of human cell surface prion protein PrPC | AID 720596 | inhibition, % at 13.8 µM | TR-FRET read-out | hit rate 0.43% among 370,000; in the data active = inhibition above about 24%; note: 0% = median of the test wells and 100% = reference compound wells
ugtP null kill = growth inhibition of S. aureus ugtP deletion strain; S. aureus RN4220 ugtP deletion, OD600 growth, 16 h; AID 1259309; growth inhibition, % (concentration not given with the values); hit rate 0.54% among 330,000; in the data active = growth inhibition above about 68%;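 note: plate controls were untreated wells for no effect and antibiotic for full effect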
PrPC confirm = confirmation of inhibitors of cell surface human prion protein. hit rate 65% among 1,500. AID 743200. cell surface PrPC level, TR-FRET. inhibition, % at 13.8 µM. shares compounds with PrPC TRFRET; in the data active = inhibition above about 25%
LD9 cytotox = kills or reduces viability of LD9 cells in PrPc counter-screen; shares compounds with PrPC TRFRET; LD9 cells cytotoxicity, luminescence viability; inhibition, % at 13.8 µM; hit rate 29% among 1,500; AID 743201; in the data active = inhibition above about 9.5%
An asterisk follows results filed as active; . = no result given; ! = a repeat was not active.

SMILES	RN4220 kill	BJeLR lethal	PrPC TRFRET	ugtP null kill	PrPC confirm	LD9 cytotox
CCn1cc(C(=O)O)c(=O)c2cnc(N3CCN(C(=S)Nc4ccccc4)CC3)nc21	17	-3	6	4	.	.
Cc1ccc(Sc2nc3ccc(C)cn3c(=O)c2C=NO)cc1	5	.	.	-4	.	.
Cc1ccc2[nH]c3c(N4CCc5ccccc5C4)ncnc3c2c1	.	19	14	.	.	.
COc1cccc(C(NC(C)=O)c2ccc3cccnc3c2O)c1 (configuration not stated)	.	22	41*	.	33*	44*
Cc1cccc(CN2C[C@]34C=CC(CC3S2(=O)=O)O4)c1 (some centres not stated)	1	.	.	2	.	.
Cc1nc(C(=O)NN=Cc2[nH]ncc2Br)cs1	1	.	.	5	.	.
CC(C)(C)c1nn2cnnc2n(N=Cc2cccc3ccccc23)c1=O	5	.	.	4	.	.
C[C@@]12C(=O)N(c3cccc(Cl)c3)C(=O)N1C(c1ccc(Cl)cc1)C1C(=O)N(C3CCCCC3)C(=O)C12 (some centres not stated)	3	.	.	-25	.	.
Cn1c(SCc2ccc(Cl)cc2Cl)nc(C(F)(F)F)cc1=O	8	15	4	1	.	.
Cc1occc1C(=O)N1CCN(C(=O)C2CCCO2)CC1 (configuration not stated)	2	9	47*	7	5	-2
COc1cccc(C=NNc2nc(C)cc(=O)[nH]2)c1OC	-1	.	.	12	.	.
Cc1c(C=Nn2cnnc2)c2ccccc2n1C	4	.	.	13	.	.
CN(c1ccccc1)S(=O)(=O)c1cccc(C(=O)Nc2nccs2)c1	5	-5	26*	5	0	4
COc1ccc(Nc2ncnc3ccc(Br)cc23)cc1OC	4	3	.	4	.	.
COCc1c(C(=O)NN=Cc2ccncc2)nnn1-c1nonc1N	5	.	.	8	.	.
CC1CC(C)CC(C)C(O)C(C#N)=CC=CCC(C2CCCC2C(=O)O)OC(=O)CC(O)C(C)C1 (configuration not stated)	.	.	87*	.	98*	51*
COc1ccc([N+](=O)[O-])c(S(=O)(=O)c2ccccc2)n1	42	4	52*	96*	-4	95*
Cc1csc(NC(=O)CSc2ncnc3ccccc23)n1	8	-13	18	11	.	.
Cc1ccc(-n2c(-c3ccc(Br)cc3)c[n+]3c2CCc2ccc4cccnc4c2-3)cc1	99*	77*	25*	90	31*	46*
COc1ccc(-c2nc3c(C)cc(Br)cn3c2Cc2cccc(Cl)c2)cc1OC	.	.	26*	.	62*	-5
O=C1NC2C(O)C(O)C(O)C(O)C2c2cc3c(c(O)c21)OCO3 (configuration not stated)	.	.	90*	.	100*	32*
Cc1cc(N2CCN(C)CC2)nc2ccc(NC(=O)CCC(=O)NCCC3=CCCCC3)cc12	7	.	38*	-9	-1	3
CCCCCCCCCCOC(=O)Cn1c(COc2ccccc2C)[n+](C)c2ccccc21	.	2	.	.	.	.
CCC(C)=NNC(=S)NCc1ccco1	4	.	.	4	.	.
Cc1cc(C)c(S(=O)(=O)Nc2cccc(S(=O)(=O)N3CCOCC3)c2)c(C)c1	5	0	27*	4	18	-10
SMILES	RN4220 kill	BJeLR lethal	PrPC TRFRET	ugtP null kill	PrPC confirm	LD9 cytotox
O=C(Cc1ccc(NC(=O)C2CCN(C(=O)C3CCCC3)CC2)cc1)Nc1cccc(C(=O)N2CCCC2)c1	.	.	-3	.	.	.
CCCCCCCCCCCCCCCC[N+](C)(C)CCl	.	.	11	.	.	.
Cc1ccc(C=NNC(=O)c2ccccn2)s1	6	.	.	-5	.	.
Cc1cc(NC(=O)C(C)Sc2nc(-c3cccs3)nc3ccccc23)no1 (configuration not stated)	0	.	43*	-17	102*	-4
Cc1ccc(C(=O)Nc2nc(COc3ccccc3)cs2)s1	21	12	30*	0	22	6
CCCCCCn1c(=O)n2n(c1=O)C[C@]1(OC(=O)Nc3cccs3)CN(S(=O)(=O)c3ccc(C)cc3)C[C@]1(O)C2	.	.	25*	.	5	0
COC(=O)N1C2CCCCC2=NN(c2ccccc2)N1C(=O)OC (configuration not stated)	.	.	29*	.	5	-2
CN(C)c1ccc(Sc2ccc3nc(N)nc(N)c3c2)cc1	.	.	33*	.	35*	15*
O=C(NCc1cccnc1)c1c(O)c2cccc3c2n(c1=O)CCC3	6	7	32*	8	39*	-7
CCc1ccc(C=NNC(=O)c2cc(-c3cccc([N+](=O)[O-])c3)n[nH]2)cc1	0	.	.	-15	.	.
CC(=O)Nc1nc(COc2ccccc2)cs1	3	22	11	7	.	.
Cc1ccc(C)c2c1cc(C)c1nnc(SCC(=O)N3CCCc4ccccc43)n12	1	2	-7	7	.	.
O=C(NN=Cc1ccco1)c1cc(-c2cccc3ccccc23)n[nH]1	7	.	.	-6	.	.
Clc1ccc(Nc2ncnc3ccc(Br)cc23)cc1	-1	6	30*	-35	44*	4
CCOC(=O)c1c(-c2ccccc2)csc1NC(=O)CSc1nncs1	4	-12	42*	31	39*	-1
CCCC(=O)Nc1cccc2c1CCCC2	3	2	5	-6	.	.
CCC(C)NC(=O)C(NS(=O)(=O)c1ccc2c(c1)c(=O)n(C)c(=O)n2C)c1ccccc1 (configuration not stated)	1	.	42*	-1	8	-1
CCC(NC(=O)Nc1nnc(C(F)(F)F)s1)(C(F)(F)F)C(F)(F)F	75	28	58*	88*	74*	54*
COc1ccc2sc(-c3ccccc3OC)c(-c3ccc(O)cc3)c2c1	.	.	-2	.	.	.
Cc1cc(C)nc(NN=Cc2ccccc2OCc2cccc(Br)c2)n1	17	.	.	11	.	.
CCOC(=O)c1ccc(-[n+]2c(-c3ccccc3)cc(-c3ccccc3)cc2-c2ccccc2)cc1	.	20	.	.	.	.
CN(C)c1ccc(-[n+]2c(-c3ccccc3)cc(-c3ccccc3)cc2-c2ccccc2)cc1	.	56*	31*	.	41*	47*
Cn1c(=O)c(C(=O)CSc2nncs2)c(N)n(Cc2ccccc2)c1=O	3	4	66*	0	65*	2
NC(=O)CSc1nc2sc3c(c2c2ncnn12)CCCC3	-1	-14	47*	10	47*	-4
CN(C)S(=O)(=O)c1ccc(N2CCCC2)c(C(=O)Nc2nccs2)c1	7	.	52*	7	54*	-5
Nn1c(SCC(=O)Nc2ccc3c(c2)OCO3)nnc1-c1ccccc1	6	1	2	3	.	.
COc1ccc(CC(=O)Nc2ccc(N3CCN(c4ccc(OC)cc4)CC3)c(C#N)c2)cc1	3	-2	25*	-8	40*	13*
c1cnc2c(c1)ccc1cccnc12	2	56*!	25*	-5	25*	14*!
NS(=O)(=O)c1ccc(NC(=O)CSc2ccc3ccccc3n2)cc1	4	8	36*	1	43*	-1
